# Measurements as given in PubChem BioAssay (NCATS).
# Records with an inconclusive call do not appear. Calls of active or inactive are those of the source. Unless noted, calls follow the shape of the dose curve; as a rule, active = well fitted inhibition curve with a large enough effect; inconclusive = small, poorly fitted or top-dose-only effect; inactive = no such curve, though single readings can be large or run the other way.
# Legend:
# [1] = High-throughput drug toxicity screening in the BPDCN cell line Gen2.2 (AID 1224824; call rule not given here;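 also: cells exposed to compounds for 48 h before reading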); conditions: Gen2.2 BPDCN cells; at 45.8 µM (top of the series)
# Summary of the method: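 Seed 500 exponentially growing Gen2.2 cells/well; add compounds by pin tool; incubate 48 h, 37 °C, 5% CO2; add CellTiter-Glo, 15 min RT; read luminescence. % activity vs DMSO (100%) and bortezomib (0%).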
# [2] = High-throughput drug toxicity screening in the BPDCN cell line Cal-1 (AID 1224825; call rule not given here); conditions: Cal-1 BPDCN cell viability, qHTS; at 45.8 µM (top of the series)
# Summary of the method: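 Viability of the BPDCN line Cal-1 is measured as ATP-based luminescence (CellTiter-Glo) following 48 h incubation with compounds. Percent activity uses DMSO-treated wells as 100% and 9.2 uM bortezomib as 0%.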
# [3] = qHTS assay for measurement of the activity of small molecule inhibitors on Zika virus induced Caspase-3 activity in human iPSC derived neural progenitor cells (hNPCs) (AID 1224857); also: % of control where 0% means no effect; nearly all actives have a fitted effect of over 65% in size
# Summary of the method: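 Percent inhibition of virus-induced caspase-3/7 luminescence (Caspase-Glo), scaled between uninfected cells and Zika-infected cells. hNPCs received compound 1 hr before ZIKV at 2 FFU/cell, with 6 hours infection at 37 C.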
# [4] = qHTS assay for measurement of the activity of small molecule inhibitors on Zika virus induced Caspase-3 activity in human astrocytoma cells (AID 1224859);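 also: plate controls were ZIKV-infected untreated cells for no effect and uninfected cells for full effect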
# Summary of the method: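 Luminescent caspase-3/7 read-out (30 min reagent, room temperature) in human SNB-19 cells infected 6 h with ZIKV (2 FFU/cell) after 1 h compound pre-incubation; Data were normalised to uninfected and infected wells.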
# [5] = qHTS Screen of the MIPE 4.0 Collection Against Ewings Sarcoma (RDES) (AID 1259252); also: nearly all actives have a fitted effect of over 35% in size; also: potency is read from the fitted curve at half-maximal effect
# Summary of the method: (§1)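 Compound titrations go onto adherent log-phase cells 4 h after seeding, incubate 48 h at 37C, then CellTiter-Glo luminescence reports viability relative to DMSO and cell-free controls.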
# [6] = qHTS Screen of the MIPE 4.0 Collection Against Ewings Sarcoma (TC71) (AID 1259253); also: nearly all actives have a fitted effect of over 40% in size; also: potency is read from the fitted curve at half-maximal effect
# Summary of the method: as §1
# [7] = qHTS Screen of the MIPE 4.0 Collection Against Ewings Sarcoma (EW8) (AID 1259255); also: nearly all actives have a fitted effect of over 35% in size; also: potency is read from the fitted curve at half-maximal effect;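 as to viability: 100% = DMSO-treated cells and 0% = medium-only wells without cells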
# Summary of the method: as §1
Structure (SMILES),"cell viability, % of control (lower = more cytotoxic) [1] [%]",viability (% of control) [2] [%],Potency [3],Potency [4],Potency [5],Potency [6],Potency [7]
CC=C(C)C(=O)O[C@H]1C(C)=C2[C@@H]3OC(=O)[C@@](C)(O)[C@@]3(O)[C@@H](OC(=O)CCC)C[C@](C)(OC(C)=O)[C@@H]2[C@@H]1OC(=O)CCCCCCC,12.1,2.54,inactive,inactive,148 nM (active),52.6 nM (active),93.5 nM (active)
CC(=Cc1csc(C)n1)[C@@H]1C[C@H]2O[C@]2(C)CCC[C@H](C)[C@@H](O)[C@@H](C)C(=O)C(C)(C)[C@@H](O)CC(=O)O1,50.2,17,inactive,inactive,inactive,inactive,inactive
CC[C@@H](C(N)=O)N1CCCC1=O,211,113,inactive,inactive,,inactive,
Clc1ccccc1C(c1ccccc1)(c1ccccc1)n1cccn1,108,108,inactive,inactive,1050 nM (active),1050 nM (active),1050 nM (active)
CCN1CCN(C(=O)Cc2ccc(Nc3ncc(F)c(Nc4ccc(C(=O)Nc5ccccc5Cl)cc4)n3)cc2)CC1,2.73,2.31,inactive,inactive,8330 nM (active),5900 nM (active),2960 nM (active)
CCNC(=O)CC1N=C(c2ccc(Cl)cc2)c2cc(OC)ccc2-n2c(C)nnc21 (stereo not drawn),15.2,11.7,inactive,inactive,13200 nM (active),,20900 nM (active)
CC[C@@]1(O)C(=O)OCc2c1cc1n(c2=O)Cc2cc3ccccc3nc2-1,4.89,3.88,inactive,inactive,13.2 nM (active),,11.8 nM (active)
COc1ccc2c(c1)[C@]13CCCCC1C(C2)N(C)CC3 (stereo partly drawn),61.8,93.4,inactive,inactive,inactive,inactive,inactive
CCOC(=O)Nc1ccc(NCc2ccc(F)cc2)cc1N,120,105,inactive,inactive,,29600 nM (active),
COc1cc2cc(c1Cl)N(C)C(=O)C[C@H](OC(=O)C(C)C)[C@]1(C)O[C@H]1[C@H](C)[C@@H]1C[C@@](O)(NC(=O)O1)[C@H](OC)C=CC=C(C)C2,10.1,4.31,inactive,inactive,inactive,,inactive
